Shown are actives, neighbours in structure and some others; about 3.6% of the full set was active somewhere.
Mtb hypoxia inh – inhibitors of hypoxia-regulated fluorescent reporter in Mycobacterium tuberculosis; 300,000 compounds, 0.1% hits; AID 1159583; fluorescence inhibition, % (no concentration beside the values); M. tuberculosis hypoxia-regulated fluorescent reporter, fluorescence; in the data active = fluorescence inhibition mostly above about 23%, no sharp cut-off; inactive = mostly below about 17%
DUSP3 inh – blocks human VHR1 dual specificity phosphatase; P51452; inhibition, % at 13.3 µM; 290,000 compounds, 0.52% hits; recombinant VHR phosphatase, pNPP absorbance; in the data active = inhibition above about 50%
Target sequence (P51452 whole entry, looked up): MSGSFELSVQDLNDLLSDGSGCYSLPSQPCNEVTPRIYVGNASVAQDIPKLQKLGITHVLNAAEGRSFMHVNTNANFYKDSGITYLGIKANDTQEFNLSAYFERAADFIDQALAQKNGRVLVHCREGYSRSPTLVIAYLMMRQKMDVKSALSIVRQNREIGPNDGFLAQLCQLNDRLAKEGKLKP
GDH-TPI counter-1 – counter-screen for M. tuberculosis FBA inhibitors: GDH-TPI coupled enzymes; GDH-TPI coupled enzyme counterscreen, NADH absorbance; inhibition, % at 4.8 µM; 360,000 compounds, 1.2% hits; AID 588335; in the data active = inhibition above about 30%;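 note: 0% = DMSO wells and 100% = wells lacking the enzyme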
Mtb FBA inh – Mtb fructose-bisphosphate aldolase inhibition; AID 588726; purified M. tuberculosis FBA, fluorescence read-out; inhibition, % at 1 µM; 360,000 compounds, 2.3% hits; in the data active = inhibition above about 27%;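 note: 0% = vehicle and 100% = reference inhibitor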
Target sequence (P9WQA3 whole entry, looked up): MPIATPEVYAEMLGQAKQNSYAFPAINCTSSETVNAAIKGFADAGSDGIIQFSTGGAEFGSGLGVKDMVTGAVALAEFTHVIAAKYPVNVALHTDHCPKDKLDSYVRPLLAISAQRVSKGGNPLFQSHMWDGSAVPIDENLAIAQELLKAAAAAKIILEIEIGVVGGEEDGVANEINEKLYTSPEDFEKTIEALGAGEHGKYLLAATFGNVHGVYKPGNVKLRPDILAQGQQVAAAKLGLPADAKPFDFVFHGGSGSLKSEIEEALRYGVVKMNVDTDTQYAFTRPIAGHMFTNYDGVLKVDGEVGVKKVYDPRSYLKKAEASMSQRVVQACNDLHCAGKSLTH
Mtb betalactam – beta-lactam sensitization of Mtb H37Rv | M. tuberculosis H37Rv growth with meropenem, percent inhibition | inhibition, % at 25 µM | 330,000 compounds, 0.27% hits | AID 434955;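 note: growth measured after seven days incubation then overnight dye step; 0% = bacteria only wells and 100% = bacteria with antibiotic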
Mtb FBA confirm – Mtb FBA inhibition, confirmed; shares compounds with Mtb FBA inh; purified M. tuberculosis FBA, fluorescence read-out; inhibition, % at 1 µM; 5,600 compounds, 78% hits; in the data active = inhibition above about 27%;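 note: 0% = vehicle wells and 100% = reference inhibitor wells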
GDH-TPI counter-2 – inhibits GDH-TPI coupling enzymes, flagging Mtb FBA hits; shares compounds with Mtb FBA inh; GDH-TPI coupled enzyme counterscreen, fluorescence; inhibition, % at 1 µM; 5,600 compounds, 81% hits; in the data active = inhibition above about 10%
GDH-TPI DR – GDH-TPI dose response counter-screen for Mtb FBA; 170 compounds, 79% hits; shares compounds with Mtb FBA inh; IC50, µM; AID 652145; GDH-TPI coupled enzyme assay, fluorescence, artifact counterscreen
* = called active by the depositor. Unless noted, the rule behind the calls is not given here.

C[C@]12c3[nH]c4cc(-c5ccco5)ccc4c3CCN1C(=O)[C@@H](CC(=O)NCCN1CCOCC1)C[C@@H]2C(=O)N1CCCCC1 was read as Mtb hypoxia inh -8.3, GDH-TPI counter-1 12.8, Mtb FBA inh 34.8*, Mtb FBA confirm -2.9 and GDH-TPI counter-2 -4.7.
Screening COc1ccc2c(c1)c(C(=O)NN=Cc1ccccc1Cl)c(C)n2C returned Mtb hypoxia inh 9.4.
`CC(Oc1ccc2c(c1)c1ccnc3c4ccccc4c(=O)n2c13)C(=O)NCCN1CCOCC1` (stereo not given) gave DUSP3 inh 20.5, GDH-TPI counter-1 14.6, Mtb FBA inh 44.4*, Mtb betalactam 70.4, Mtb FBA confirm 136.1* and GDH-TPI counter-2 116.7*.
For COc1ccc2c(c1)cc(C(=O)N[C@@H](CCSC)C(=O)N1CCC(C(=O)O)CC1)n2C the results were Mtb hypoxia inh 10.6, DUSP3 inh 8.8, GDH-TPI counter-1 -7.3, Mtb FBA inh 64.2*, Mtb betalactam -5.1, Mtb FBA confirm 0.1 and GDH-TPI counter-2 -1.2.
For Cc1ccc(-c2nnc(SCCC(=O)N3CCOCC3)o2)cc1 the results were Mtb hypoxia inh 19.4, DUSP3 inh 7.8, GDH-TPI counter-1 5.3, Mtb FBA inh 7.2 and Mtb betalactam 67.9.
Screening CNC1(c2ccccc2Cl)CCCCC1=O (stereo not given) returned GDH-TPI counter-1 -4.5, Mtb FBA inh 27.0*, Mtb FBA confirm 57.8* and GDH-TPI counter-2 35.5*.
Screening CCc1sc(C(=O)Nc2ccc(NC(C)=O)cc2)cc1C returned Mtb hypoxia inh -0.3, DUSP3 inh 27.0, GDH-TPI counter-1 2.3, Mtb FBA inh 27.1*, Mtb betalactam 2.1, Mtb FBA confirm 0.6 and GDH-TPI counter-2 -0.1.
Screening O=C1c2ccccc2NC(c2ccccc2F)N1NS(=O)(=O)c1ccccc1 (stereo not given) returned Mtb hypoxia inh 2.9, DUSP3 inh 30.6, GDH-TPI counter-1 3.1, Mtb FBA inh 12.6 and Mtb betalactam 6.3.
O=C(CNC(=O)c1cccc(F)c1)N/N=C/c1ccc(O)c([N+](=O)[O-])c1 was read as DUSP3 inh -16.8, GDH-TPI counter-1 21.6, Mtb FBA inh -4.0 and Mtb betalactam 0.5.
`CCOCCCn1c(=N)c(C(=O)NCc2ccc3c(c2)OCO3)cc2c(=O)n3cccc(C)c3nc21` gave Mtb hypoxia inh 3.4, DUSP3 inh 15.2, GDH-TPI counter-1 9.6, Mtb FBA inh 5.7 and Mtb betalactam 50.5.
`CCS(=O)(=O)N1N=C(c2ccc(NS(C)(=O)=O)cc2)CC1c1ccccc1` (stereo not given) gave Mtb hypoxia inh -1.6, DUSP3 inh 0.1, GDH-TPI counter-1 18.9, Mtb FBA inh 109.1*, Mtb betalactam 0.1, Mtb FBA confirm 12.2, GDH-TPI counter-2 0.9 and GDH-TPI DR 0.98*.
For OCCN1CCN(CC(O)COCC2COc3ccccc3O2)CC1 (stereo not given) the results were Mtb hypoxia inh 13.0, DUSP3 inh 24.2, GDH-TPI counter-1 0.3, Mtb FBA inh 4.1 and Mtb betalactam -0.2.
`Cc1c(C)c2ccc(OCC(=O)N3C[C@H]4C[C@@H](C3)c3cccc(=O)n3C4)cc2oc1=O` gave DUSP3 inh 8.8, GDH-TPI counter-1 22.6, Mtb FBA inh 59.9*, Mtb betalactam -1.0, Mtb FBA confirm -8.1 and GDH-TPI counter-2 -5.6.
For CCOC(CCNC(=O)c1cn(CCOC)c(=O)c2c1c1ccccc1n2C)OCC the results were Mtb hypoxia inh -3.0, DUSP3 inh -18.8, GDH-TPI counter-1 5.2, Mtb FBA inh 29.8*, Mtb betalactam -1.2, Mtb FBA confirm 77.2* and GDH-TPI counter-2 65.8*.
Screening Cn1ccc2c(-c3ccc(C(N)=O)cc3)cc3c(c21)C1CCC3C1 (stereo not given) returned Mtb FBA inh 53.2*, Mtb FBA confirm 112.5* and GDH-TPI counter-2 103.1*.
CCO/C(C)=N/n1c2nc3ccccc3nc2c2c(=O)n(CC(C)C)c(C)nc21 was read as DUSP3 inh 21.9, GDH-TPI counter-1 21.8, Mtb FBA inh 33.2*, Mtb betalactam -1.4, Mtb FBA confirm 5.5 and GDH-TPI counter-2 -0.5.
COc1ccc(OC)c(NC(=O)c2c(NC(=O)CCC(=O)O)sc3c2CCCCC3)c1 was read as Mtb hypoxia inh 13.2, DUSP3 inh -11.3, GDH-TPI counter-1 5.6, Mtb FBA inh 0.9 and Mtb betalactam 4.6.
CCOc1ccc2oc(C(=O)OCC(=O)NC3CCCC3)c(C)c2c1 was read as Mtb hypoxia inh 12.0, GDH-TPI counter-1 1.6, Mtb FBA inh 31.2*, Mtb betalactam -7.7, Mtb FBA confirm 14.2, GDH-TPI counter-2 9.1 and GDH-TPI DR 6.68*.
For CC1OC(OC2CC[C@@]3(C)C(CC[C@]4(C)C3C=CC3=C5CC(C)(C)CC[C@]5(CO)C(O)C[C@]34C)[C@]2(C)CO)C(O)C(OC2OC(CO)C(O)C(O)C2O)C1O (stereo not given in full) the results were Mtb hypoxia inh -2.9.
For O=C(Nc1nnc2n1CCS2)c1ccc(Br)o1 the results were DUSP3 inh -2.2, GDH-TPI counter-1 -7.6, Mtb FBA inh 104.6*, Mtb betalactam 67.4, Mtb FBA confirm 127.4* and GDH-TPI counter-2 76.2*.
For CN(CCNC(=O)c1c[nH]c2c1ccc1ccccc12)CCNC(=O)c1c[nH]c2c1ccc1ccccc12 the results were GDH-TPI counter-1 21.6, Mtb FBA inh 29.5*, Mtb FBA confirm 193.4* and GDH-TPI counter-2 173.0*.
Fc1ccc(NC(=S)Nc2cccc3ccccc23)cc1 was read as Mtb hypoxia inh -1.4, DUSP3 inh 22.0, GDH-TPI counter-1 5.2, Mtb FBA inh 19.4 and Mtb betalactam 3.4.
For COc1cccc(C2CN(c3ccc(F)cc3F)N=C2c2cccs2)c1OC (stereo not given) the results were Mtb hypoxia inh 3.8, DUSP3 inh 11.8, GDH-TPI counter-1 4.6, Mtb FBA inh 85.6*, Mtb betalactam 8.6, Mtb FBA confirm 168.5* and GDH-TPI counter-2 120.5*.
`O=C(Cc1nnc(NC(=O)Nc2ccc(Cl)cc2)s1)NCc1ccccc1` gave Mtb hypoxia inh 2.4, DUSP3 inh 0.1, GDH-TPI counter-1 12.2, Mtb FBA inh -2.6 and Mtb betalactam -0.6.
For CCOC(=O)c1cn(Cc2ccc(Cl)cc2Cl)c2cc(C)nn2c1=O the results were Mtb hypoxia inh 1.2, DUSP3 inh 14.4, GDH-TPI counter-1 3.7, Mtb FBA inh 29.1*, Mtb betalactam -17.5, Mtb FBA confirm 72.2* and GDH-TPI counter-2 58.8*.
For O=C(NC1CCCC1)c1cc2c(ccc3ccccc32)o1 the results were DUSP3 inh 17.5, GDH-TPI counter-1 -2.6, Mtb FBA inh 40.4*, Mtb betalactam 68.7, Mtb FBA confirm 107.2* and GDH-TPI counter-2 79.8*.
For CNC(=O)COc1coc(CN2CCN(Cc3ccccc3)CC2)cc1=O the results were Mtb hypoxia inh 9.1, DUSP3 inh 5.5, GDH-TPI counter-1 -8.6, Mtb FBA inh 1.1 and Mtb betalactam -4.8.
`O=C(c1cc(-c2cccs2)nc2ccccc12)N1CCN(CCO)CC1` gave Mtb hypoxia inh 4.8, GDH-TPI counter-1 8.4, Mtb FBA inh 99.5*, Mtb FBA confirm active and GDH-TPI counter-2 active.
Cc1ccc(C(=O)ON=C(N)c2nonc2N)cc1 was read as Mtb hypoxia inh 8.1.

Compound activity from PubChem BioAssay.
